In the library only some 6.8% were active in any assay of this set; here they are far more common.
C diff HTS = C. difficile growth inhibitors, primary screen, HTS | actives 0.25% (n = 86,000) | Clostridium difficile clinical isolate growth, OD600, 24 h; active compounds read low | growth activity, negative = inhibition, % at 16 µg/mL (by protocol);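 active = mean growth activity at or below -80% and every replicate also at or below -80%; inconclusive = mean at or below -80% but some replicate above -80%; inactive = mean growth activity above -80%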
T cruzi growth-1 = T. cruzi intracellular proliferation inhibitors, primary screen, cell-based, beta-gal Tulahuen parasites, NIH3T3 host, luminescence; AID 624255, 2012; actives 5.9% (n = 77,000); inhibition, % at 8.34 µM; T. cruzi beta-gal in NIH3T3, GalScreen luminescence, 90 h;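 active = mean inhibition above about 93%, with at least 55% of replicates each passing it, limit read from the data, passing the limit was not always enough; inconclusive = only one of those two conditions holds; inactive = neither condition holds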
Pf Dd2 inh = P. falciparum Dd2 growth inhibitors, primary screen, SYBR Green fluorescence, single dose replicates; actives 2.3% (n = 94,000); 72 h; active compounds read low; activity change, % at 10 µM; in the data active = activity change below about -80%; inconclusive = no clear call, values can overlap the other calls
T cruzi growth-2 = T. cruzi intracellular proliferation inhibitors, confirmation, cell-based, NIH3T3 host, beta-gal parasite, luminescence, cherry-pick. shares compounds with T cruzi growth-1. T. cruzi beta-gal in NIH3T3, GalScreen luminescence, 90 h. inhibition, % at 8.35 µM. actives 72% (n = 5,600). AID 651739, 2012;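 active = mean replicate inhibition above about 95% and at least 55% of replicates individually reaching it, limit read from the data; inconclusive = only one of the two criteria is met; inactive = neither criterion is met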
T cruzi growth-3 = inhibitors of intracellular T. cruzi replication, confirmation, NIH3T3 host cells, beta-gal parasites, cherry-pick, set 2. actives 21% (n = 5,600). T. cruzi beta-gal in NIH3T3, GalScreen luminescence, 90 h. inhibition, % at 2.09 µM. shares compounds with T cruzi growth-1;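 active = mean inhibition above about 95%, with at least 55% of replicates also reaching it, limit read from the data; inconclusive = meets just one of the two conditions; inactive = meets neither condition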
3T3 cytotox = cytotoxicity in mouse NIH/3T3 fibroblasts, confirmation, cytotoxicity control for T. cruzi proliferation inhibitor project, cell-based, cherry-pick, single point; shares compounds with T cruzi growth-1; NIH/3T3 viability, CellTiter-Glo ATP luminescence, 90 h; cytotoxicity (signal decrease), % at 8.35 µM; actives 14% (n = 5,600); AID 651742, 2012;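 active = mean signal decrease across replicates above about 35% based on untreated-well scatter, with enough replicates individually passing, limit read from the data; inconclusive = no rule stated though some were filed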
3T3 cytotox 2 = NIH/3T3 fibroblast cytotoxicity, confirmation, cytotoxicity control, cell-based, cherry-pick, single point, set 2. inhibition, % at 24.9 µM. shares compounds with T cruzi growth-1. NIH/3T3 viability, CellTiter-Glo ATP luminescence, 90 h. actives 56% (n = 5,600);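 active = mean loss of cell viability signal at or above a set limit, and enough replicates individually reaching it; inconclusive = meets only the mean limit or only the replicate share; inactive = meets neither condition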
Each line names hits and unclear results; the compound was inactive in the other large screens (follow-up assays come after a bar, where shown).

COCC(=O)Nc1ccc2c(c1)C(=O)N(C)C[C@@H](OC)[C@@H](C)CN(Cc1cc(F)ccc1F)[C@@H](C)CO2	none (no result: C diff HTS)
CCCNC(=O)Nc1ccc2c(c1)C(=O)N(C)[C@@H]1CC[C@H](CC(=O)NCc3ccccc3)O[C@@H]1CO2	none
CCC(=O)NC[C@H]1[C@@H](c2ccc(C3=CCCC3)cc2)[C@@H](CO)N1C(C)=O	none
CC(=O)N1[C@H](CO)[C@H](c2ccccc2)[C@H]1CNC(=O)c1ccncc1	none (no result: T cruzi growth-1)
COc1cccc(-c2ccc3c(c2)[C@@H]2[C@@H](CCN2C(=O)c2cccc(F)c2)[C@H](CO)N3)c1	none
C[C@H]1CN([C@@H](C)CO)C(=O)c2cc(-c3cccnc3)cnc2O[C@@H]1CN(C)C(=O)Nc1ccccc1	none (no result: C diff HTS)
Cc1noc(C)c1S(=O)(=O)Nc1ccc2c(c1)C(=O)N([C@H](C)CO)C[C@@H](C)[C@H](CN(C)S(=O)(=O)c1ccc(Cl)cc1)OCCCC[C@@H](C)O2	T cruzi growth-1 104, Pf Dd2 inh inconclusive | T cruzi growth-2 107 | T cruzi growth-3 inactive | 3T3 cytotox inactive | 3T3 cytotox 2 inactive
C[C@@H]1CN([C@H](C)CO)C(=O)c2cc(C#CCN(C)C)cnc2O[C@@H]1CN(C)C(=O)c1ccc(F)cc1	none
C[C@H]1CN([C@@H](C)CO)S(=O)(=O)c2ccc(C#CC3CC3)cc2O[C@@H]1CN(C)CC1CCOCC1	T cruzi growth-1 inconclusive | T cruzi growth-2 103 | T cruzi growth-3 inactive | 3T3 cytotox inactive | 3T3 cytotox 2 99
O=C(Nc1ccccc1)N1CCCCN2[C@H](C1)[C@H](c1ccc(C#Cc3cccnc3)cc1)[C@@H]2CO	T cruzi growth-1 110 | T cruzi growth-2 inactive | T cruzi growth-3 inactive | 3T3 cytotox inactive | 3T3 cytotox 2 inactive
CCS(=O)(=O)N1CCCCN2[C@H](CO)[C@@H](c3ccc(-c4ccc(C#N)cc4)cc3)[C@@H]2C1	none
C[C@@H]1CN([C@@H](C)CO)C(=O)Cc2cc(NS(=O)(=O)c3ccc(F)cc3)ccc2O[C@@H]1CN(C)Cc1ccccc1	none
CCCN(C)C[C@@H]1OCCCC[C@H](C)Oc2ccc(NC(=O)c3ccccc3)cc2C(=O)N([C@H](C)CO)C[C@@H]1C	none (no result: Pf Dd2 inh)
C[C@@H]1CN([C@H](C)CO)S(=O)(=O)c2ccc(-c3ccncc3)cc2O[C@@H]1CN(C)C(=O)c1cccc(F)c1	T cruzi growth-1 104 | T cruzi growth-2 inactive | T cruzi growth-3 inactive | 3T3 cytotox inactive | 3T3 cytotox 2 55
O=C(NCC[C@H]1CC[C@@H](NC(=O)C2CCC2)[C@H](CO)O1)c1cnccn1	T cruzi growth-1 184 | T cruzi growth-2 inactive | T cruzi growth-3 inactive | 3T3 cytotox inactive | 3T3 cytotox 2 inactive
CC(C)NC(=O)N(C)C[C@@H]1Oc2cc(C3=CCCC3)ccc2S(=O)(=O)N([C@H](C)CO)C[C@H]1C	none
C[C@@H]1CCCCO[C@H](CN(C)C(=O)CCC(F)(F)F)[C@H](C)CN([C@@H](C)CO)C(=O)c2cc(NS(=O)(=O)c3ccc(Cl)cc3)ccc2O1	T cruzi growth-1 104 | T cruzi growth-2 103 | T cruzi growth-3 inactive | 3T3 cytotox inactive | 3T3 cytotox 2 72
C[C@H](CO)N1C[C@H](C)[C@H](CN(C)S(C)(=O)=O)OCCCC[C@H](C)Oc2ccc(NC(=O)c3ccccc3)cc2C1=O	none
Cc1cccc(-c2ccc([C@H]3[C@@H](CO)N4CCCCN(CCC(F)(F)F)C[C@H]34)cc2)c1	T cruzi growth-1 105.3, Pf Dd2 inh -84.8 | T cruzi growth-2 100.4 | T cruzi growth-3 101.7 | 3T3 cytotox inactive | 3T3 cytotox 2 105.1
Cn1cnc(S(=O)(=O)N[C@H]2CC[C@@H](CC(=O)NCC3CC3)O[C@H]2CO)c1	none (no result: T cruzi growth-1)
C[C@@H]1CN([C@H](C)CO)S(=O)(=O)c2ccc(C#CC3CCCC3)cc2O[C@@H]1CN(C)CC1CC1	none
CCNC(=O)[C@H]1[C@H](CO)[C@H]2Cn3c(ccc(C4=CCCC4)c3=O)[C@@H]1N2C(=O)CC	none
COc1ccccc1-c1ccc2c(c1)O[C@H](CN(C)S(=O)(=O)c1ccc(C)cc1)[C@@H](C)CN([C@@H](C)CO)S2(=O)=O	T cruzi growth-1 126 | T cruzi growth-2 104 | T cruzi growth-3 inactive | 3T3 cytotox 39 | 3T3 cytotox 2 36
CNC[C@@H]1OCCCC[C@H](C)Oc2ccc(NC(=O)CCC(F)(F)F)cc2C(=O)N([C@@H](C)CO)C[C@@H]1C	T cruzi growth-1 98 | T cruzi growth-2 inconclusive | T cruzi growth-3 inactive | 3T3 cytotox inactive | 3T3 cytotox 2 inactive
C[C@@H]1CN([C@H](C)CO)C(=O)c2cc(NC(=O)Nc3cccc4ccccc34)ccc2O[C@@H]1CN(C)Cc1ccc(C(=O)Nc2ccccc2N)cc1	none (no result: C diff HTS)
COc1ccc(CN(C)C[C@H]2OCCCC[C@@H](C)Oc3ccc(NC(=O)Nc4ccc5c(c4)OCO5)cc3C(=O)N([C@@H](C)CO)C[C@H]2C)cc1	none (no result: C diff HTS)
CO[C@@H]1CN(C)C(=O)c2cc(NS(=O)(=O)c3ccc(F)cc3)ccc2OC[C@H](C)NC[C@H]1C	none (no result: C diff HTS)
C[C@@H]1CN([C@@H](C)CO)S(=O)(=O)c2ccc(-c3ccncc3)cc2O[C@@H]1CN(C)Cc1cncnc1	none
C[C@H]1CN([C@@H](C)CO)S(=O)(=O)c2ccc(C#CC3CC3)cc2O[C@H]1CN(C)C(=O)Cc1ccncc1	none
COc1ccc(S(=O)(=O)N(C)C[C@H]2Oc3ncc(/C=C/c4ccccc4)cc3C(=O)N([C@H](C)CO)C[C@@H]2C)cc1	none (no result: T cruzi growth-1)
CCCC#Cc1ccc2c(c1)O[C@@H](CN(C)CCC)[C@@H](C)CN([C@@H](C)CO)S2(=O)=O	none

Compound activity from PubChem BioAssay.
